Several values for one entry are separate records, joined by “and”; a condition that tells them apart may be missing. Identical values can stand only once. Inconclusive results are not listed. Some compounds were tested as several samples or in several runs, with calls that do not always agree. Activity calls are given as the source filed them. Calls follow the shape of the dose curve; as a rule, active = well fitted curve in the direction sought with a large enough effect; inconclusive = small, poorly fitted or top-dose-only effect, or another doubt; inactive = no such curve, though single readings can be large or run the other way.
Experiment: qHTS Assay for Identifying Gametocytocidal Compounds (AID 743244);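 as to max response: actives lower the fluorescent signal which means gametocytes are killed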
Conditions: P. falciparum 3D7 stage III-V gametocytes, alamarBlue, 72 h; max response: hits give low values
Summary of the method: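 Using 20,000 stage III–V 3D7 gametocytes per well, compounds were incubated 72 h under 37 °C/5% CO2. Viability was then assessed by 24 h alamarBlue reduction, measured fluorometrically at 525/598 nm.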
% is scaled to controls: 0 for no effect and ±100 for the full control effect; potency is read from the fitted curve at half-maximal effect.

Compound	max response	Potency
COc1ccc2[nH]c(S(=O)Cc3ncc(C)c(OC)c3C)nc2n1 (stereo not given)	-2.18% (inactive)	
CC(=O)NC(Cc1ccccc1)C(=O)O (stereo not given)	-1.78% (inactive)	
CS(=O)(=O)c1ccc([C@@H](O)[C@@H](CF)NC(=O)C(Cl)Cl)cc1	23.9% (inactive)	
CN1[C@@H]2CC(OC(=O)[C@H](CO)c3ccccc3)C[C@H]1[C@@H]1O[C@@H]12 (stereo not given in full)	9.71% (inactive) and 1.92% (inactive)	
O=C1NC(=O)[C@@]2(CCOc3ccc(F)cc32)N1	-2.96% (inactive)	
O=c1cc(CO)occ1O	1.55% (inactive) and -0.506% (inactive)	
CC(=O)Oc1ccc(C2(c3ccc(OC(C)=O)cc3)C(=O)Nc3ccccc32)cc1	-4.55% (inactive) and 20.8% (inactive)	
NC1[C@H]2CN(c3nc4c(cc3F)c(=O)c(C(=O)O)cn4-c3ccc(F)cc3F)C[C@@H]12 (stereo not given in full)	-0.422% (inactive)	
O=C(O)c1ccccc1-c1ccc(C(F)(F)F)cc1	-6.58% (inactive)	
Cc1ncc([N+](=O)[O-])n1CC(O)CCl (stereo not given)	22.3% (inactive)	
CCCCCCCCCCCCCCCCCCOCC(O)CO (stereo not given)	1.98% (inactive)	
O=C1O[C@H](CO)[C@@H](O)[C@H](O)[C@H]1O	-3.17% (inactive)	
CO/N=C(\C(=O)N[C@@H]1C(=O)N2C(C(=O)O)=C(CSc3nc(=O)c(O)nn3C)CS[C@H]12)c1csc(N)n1	-6.47% (inactive)	
CCCCN1CCCC[C@H]1C(=O)Nc1c(C)cccc1C	12.1% (inactive)	
CN(C)CCN(Cc1ccccc1)c1ccccn1	-8.07% (inactive)	
CC/C=C(\C(=O)N[C@@H]1C(=O)N2C(C(=O)OCOC(=O)C(C)(C)C)=C(COC(N)=O)CS[C@H]12)c1csc(N)n1	11.6% (inactive) and -14.5% (inactive)	
CCN(CC)C(=O)Nc1ccc(OCC(O)CNC(C)(C)C)c(C(C)=O)c1 (stereo not given)	-3.18% (inactive)	
C[C@@H]1CC[C@@]2(OC1)O[C@H]1C[C@H]3[C@@H]4CC[C@H]5C[C@@H](O)CC[C@]5(C)[C@H]4CC(=O)[C@]3(C)[C@H]1[C@@H]2C	-9.03% (inactive)	
Cn1c(=O)c2c(ncn2CC2OCCO2)n(C)c1=O	2.6% (inactive)	
Nc1ccc(S(=O)(=O)Nc2ccc(Cl)nn2)cc1	13.8% (inactive) and 15.1% (inactive)	

Compound	max response	Potency
CC1(C)S[C@@H]2[C@H](NC(=O)Cc3ccccc3)C(=O)N2[C@H]1C(=O)O (tested in a mixture with another compound)	-2.5% (inactive)	
Nc1nc2c(ncn2CCC(CO)CO)c(=O)[nH]1	-1.67% (inactive)	
CC1(C)OC(=O)NC1=O	2.42% (inactive)	
CC(=O)O[C@@]12CO[C@@H]1C[C@H](O)[C@@]1(C)C(=O)[C@H](O)C3=C(C)[C@@H](OC(=O)[C@H](O)[C@@H](NC(=O)OC(C)(C)C)c4ccccc4)C[C@@](O)([C@@H](OC(=O)c4ccccc4)[C@H]21)C3(C)C	-16.9% (inactive)	18.7 µM (active)
O=c1cc[nH]c(=S)[nH]1	12.7% (inactive)	
O=c1cc[nH]c(=O)[nH]1	17% (inactive)	
CC(C)c1c(C(=O)Nc2ccccc2)c(-c2ccccc2)c(-c2ccc(F)cc2)n1CC[C@@H](O)C[C@@H](O)CC(=O)O	-14.7% (inactive)	
O=C(O)c1ccccc1O	6.2% (inactive) and -5.06% (inactive)	
O=C(O)[C@H](O)c1ccccc1	17.9% (inactive)	
CCOc1ccc2ccccc2c1C(=O)N[C@@H]1C(=O)N2[C@@H]1SC(C)(C)[C@@H]2C(=O)O	-1.05% (inactive)	
COc1ccc(S(=O)(=O)Nc2nnc(CC(C)C)s2)cc1	7.52% (inactive) and 10.3% (inactive)	
CC(C)(C)NCC(O)COc1ccc(NC(=O)NC2CCCCC2)cc1 (stereo not given)	11.9% (inactive)	
c1ccc2c(CC3=NCCN3)cccc2c1	1.75% (inactive) and 3.04% (inactive) and -11% (inactive)	
O=C1OC(OC(=O)c2cccnc2Nc2cccc(C(F)(F)F)c2)c2ccccc21 (stereo not given)	9.12% (inactive)	
Cc1ccc2nc(N)[nH]c(=O)c2c1Sc1ccncc1	-4.42% (inactive)	
Nc1ccc(S(=O)(=O)NC(=O)c2ccccc2)cc1	7.19% (inactive)	
Cc1cc2c(cc1S(N)(=O)=O)S(=O)(=O)CCC2	20.4% (inactive)	
CC(=O)Oc1c(C)c(C)c2c(c1C)CC[C@@](C)(CCC[C@H](C)CCC[C@H](C)CCCC(C)C)O2	-2.38% (inactive) and 13.2% (inactive) and -6.36% (inactive)	
C[C@H](NC(CCc1ccccc1)C(=O)O)C(=O)N1CCC[C@H]1C(=O)O (stereo not given in full)	7.34% (inactive)	

From PubChem BioAssay (NCATS)
